aSyn 5UTR act: Activators via SNCA 5'UTR binding, MLPCN | activity score, % (tested at 7.5 µM), hits read low | alpha-synuclein 5'UTR reporter, activators screen | AID 1814, 2009 | 300,000 tested, 7.1% active; in the data active = activity score below about -60%
Numbers stand for hits; i = inactive. A selection follows.

SMILES	aSyn 5UTR act
c1ccc(CCSc2nccn2-c2ccccc2)cc1	-121
COc1ccc2nc(/N=C(\N)NC(=O)C(C)(C)C)nc(C)c2c1	-85
O=C(Cc1ccccc1)Nc1ccc(N2CCOCC2)cc1	-73
Cc1ccc(-c2cc3ccccc3nc2N)cc1	-93
Cc1ccc(N=Nc2c(C)[nH]n(C(N)=S)c2=O)cc1	-115.7
O=C(CNc1ccccc1OC(F)F)N1CCc2ccccc21	-288.6
Cc1cc(NC(=O)C2CCCCC2)ncc1NC(=O)c1ccccn1	-73
O=C1NC(=O)/C(=C\c2ccc(Oc3cnccn3)cc2)S1	-191
CC(C)(C)NC(=O)CCCSc1nc2ccccc2s1	-133.0
CC(=O)Nc1ccc2cc3ccc(NC(C)=O)cc3nc2c1	-73
Cc1ccc(/C=C/C(=O)Nc2ccc(N(C)C)cc2)o1	-193
CCCCNC(=O)CCC(=O)Nc1ccc2nc(N3CCCCC3)cc(C)c2c1	-141.2
COc1ccc(N/N=C(/C)c2cnnc(-c3ccccc3)n2)cc1	-70
COC(=O)c1sc(NC(=O)CSc2nnnn2C)nc1C	-73
COc1ccc(NC(=S)Nn2cnnc2)cc1OC	-95
CCCCN(CC)CCNC(=O)c1cc2c(-c3ccc(Cl)cc3)nn(C)c2s1	i
CC(=O)c1ccc(N(C(=O)Cc2c[nH]c3ccccc23)C(C(=O)NC2CCCCC2)c2cccs2)cc1 (stereo unspecified)	-84
CC(C)c1ccc(/C=C2\CC/C(=C\C=N\N(C)C)C2=O)cc1	-73
COc1ncnc2c1cnn2-c1ccccc1	-67.4
O=C1CCCC/C1=C\Nc1ccc(Cl)cn1	-115.7
COC(=O)c1ccc(NC(=S)Nc2ccccc2)cc1	-131
CC(=O)c1ccc(NC(=O)COC(=O)c2ccccc2N=Nc2ccc(N(C)C)cc2)cc1	-101
Cc1ccc(NC(=O)Cn2nnc3ccccc3c2=O)cc1	-93
Cc1cc(C(=O)Nc2cccc(C(=O)O)c2)c(C)o1	-92
Cc1cccc(NC(=O)Nc2ccc(Br)cc2)n1	-127
SMILES	aSyn 5UTR act
CCc1ccc(Nc2nnc(SCC(=O)NCCN3C(=O)CSC3=O)s2)cc1	-65.1
COc1ccc(CNC(=O)Cn2cccc2C(=O)c2ccccc2)cc1	-69
COc1ccccc1-c1ccc(NC2CCCCC2)nn1	-140
Clc1ccccc1-c1nnc(-c2ccccc2Cl)o1	-158
CC(C)(C)c1ccc(OCCCC(=O)N2CCOCC2)cc1	-104.0
CCC(=O)Nc1cc(C(=O)OCC(=O)c2ccccc2)ccc1C	-88
Cc1cccc(NC(=O)c2ccc(C(=O)c3ccccc3)o2)c1	-156
Cn1cc(Br)c(C(=O)Nc2ncc(Br)s2)n1	-146.9
CCOC(=O)COc1cccc2c(=O)n(CC(=O)NCc3ccc(F)cc3)ccc12	i
Cc1ccc2nc(-c3ccc(SCC(=O)Nc4nnc(C)s4)nc3)[nH]c2c1	-93.7
CCN1CCN(c2ccc(NC(=O)c3cccc(F)c3)cc2Cl)CC1	-82
CCC(=O)Nc1cccc(C(=O)OCC(=O)c2ccccc2Cl)c1	-171
Cc1ccc(Oc2ncnc3sccc23)cc1	-142.5
O=C(Nc1nc2ccccc2[nH]1)C1CCCC1	-80
COc1ccc2oc(=O)c(C(=O)N3CCN(c4ccccc4C)CC3)cc2c1	-157.3
CN1c2ccsc2/C(=N/Nc2ccccc2)CS1(=O)=O	-122.8
COc1cc(C(=O)Nc2ccc3nc(N4CCN(C)CC4)cc(C)c3c2)cc(OC)c1OC	-103
COC(=O)c1cccc(NC(=O)Nc2ccc(Cl)cc2Cl)c1	-102.7
O=C(Nc1ccc(Cl)cn1)c1cccc(F)c1	-204
CC(=O)[C@]1(O)Cc2c(O)c3c(c(O)c2[C@@H](O[C@H]2C[C@H](N)[C@H](O)[C@H](C)O2)C1)C(=O)c1ccccc1C3=O	i
CSc1nnc(-c2cc(-c3ccc(C)cc3)nc3ccccc23)o1	i
CC(=O)CSc1nc2ccccc2o1	-75.0
CCOC(=O)c1c(C)[nH]c(C(=O)OCC(=O)Nc2sccc2C(N)=O)c1C	-119
COC(=O)Nc1ccc(S(=O)(=O)N2CCCc3ccccc32)cc1	i
OCCCN=c1cc(-c2ccccc2)oc2ccc(Cl)cc12	-440
SMILES	aSyn 5UTR act
Cc1nc2ccccc2cc1OCc1ccc(Cl)cc1	-72
CC1CCC(C(C)C)C(OC(=O)Cn2c(-c3ccc(Cl)cc3)[n+](C)c3ccccc32)C1 (stereo unspecified)	i
O=C(Nc1ncc(Cc2cccc(Cl)c2)s1)c1cccs1	-192
CCOC(=O)c1cnc(-n2nc(C)cc2C)nc1NNc1nc(-c2ccccc2)cc(-c2ccccc2)n1	i
O=C(NCc1cccs1)c1cc(-c2cccs2)on1	-169.2
c1ccc(-n2ncc3c(NC4CCCCCC4)ncnc32)cc1	-97
CCCc1ccc2oc(C(=O)N3CCC[C@H]3CO)c(C)c2c1	-200
N#C/C(=N\Nc1ccc([N+](=O)[O-])cc1)C(=N)N1CCOCC1	-108.8
O=C(Cn1cc(SCc2cccc(Cl)c2)c2ccccc21)N1CCOCC1	-152.6
O=C(/C=C/c1ccc(Cl)cc1Cl)N1CCc2ccccc21	-192
Cc1cccc(Cc2nnc(CCC(=O)N(C)CCc3ccccc3)o2)c1	-137
Cc1ccc(-n2ncc3c(N4CCN(c5ccccc5)CC4)ncnc32)c(C)c1	-62
COc1ccc2nc(SCC(C)=O)c(C#N)cc2c1	-69.8
O=C(Nc1cccc(NC(=O)c2ccc([N+](=O)[O-])o2)c1)c1ccco1	-65.7
CNc1cnn(-c2ccc(C)cc2)c(=O)c1Cl	-86
CCOC(=O)c1nc(N/N=C/c2ccccc2)sc1Br	-82
O=C(COc1ccc2c(c1)OCO2)Nc1ccc(Cl)cn1	-142
CCSc1nc2c(cnn2-c2ccccc2)c(=O)n1N	-105
CCOC(=O)Cn1cnc2c(cnn2-c2ccc(Cl)cc2)c1=O	-65
COc1ccc(NC(=O)CSc2ccccc2)c(OC)c1	-100
Cc1ccc(-c2nc(C#N)c(NCc3cccc4c3OCO4)o2)cc1	-66
CCCOc1ccc(CNC(=O)Cc2cccs2)cc1	-98
O=C(N/N=C/c1ccccc1Cl)c1cccc(F)c1	-138
CCOc1ccc2c(c1)OC(c1ccc(OC)cc1)(C(F)(F)F)NC2=O (stereo unspecified)	i
Cc1ccc2c(c1)COc1c3ccc(C(=O)N4CCOCC4)cc3nn1-2	-113
SMILES	aSyn 5UTR act
Cc1cc(=O)oc2cc(NC(=O)c3cccc(Br)c3)ccc12	-166.1
N/C(=N\OC(=O)c1ccc([N+](=O)[O-])cc1)c1cccnc1	-92
COc1ccccc1C(=O)Nc1nsc(-c2ccccc2)n1	-152
C/C(=N\NC(=O)c1nc2ccccn2c1C)c1ccco1	-135.1
Cc1ccc(C(=O)Nc2ccn(Cc3ccc(F)cc3)n2)o1	-65
Cn1ccnc1CN1CCCCC1C(=O)Nc1ccc(Oc2cccnc2)cc1 (stereo unspecified)	-77
Cc1cc(-c2cccc([N+](=O)[O-])c2)nc2ccc3ccccc3c12	-107.6
C=C(C)CN(CC)C(=O)CCc1nnc(CCCc2ccccc2)o1	-150
CCOC(=O)C1CCN(C(=O)COc2ccc(Cl)cc2)CC1	-75
Nc1nc(-c2ccc(Br)s2)c(Br)s1	-77
CC1CCC(NC(=O)C(=O)Nc2ccc3c(c2)OCO3)CC1 (stereo unspecified)	-114.2
COc1cccc(C(=O)O/N=C(\N)c2ccc([N+](=O)[O-])cc2)c1	-164
CC1CCN(C(=O)COC(=O)c2ccc3c(c2)OCO3)CC1	-118
O=c1c2ccccc2nnn1CSc1ccccc1	-74.7
Nc1ccc(-c2nc3ccccc3s2)cn1	-110
CCOc1cc(/C=C2\COc3ccccc3C2=O)cc(Br)c1OCC(=O)N(C)C	-120.5
Cc1[nH]c2ccccc2c1C(=O)/C=C/c1ccccc1	-98
Cc1cc(/C=N/NC(=O)c2ccsc2)c(C)n1-c1cnccn1	-76.6
CCCNc1nc(-c2ccccc2)c(C(=O)OCC)cc1C#N	i
